Laboratory results as given in PubChem BioAssay (NCI).
The panel holds about 79,000 compounds, 15% with a hit somewhere; the sample as a whole holds those more often. The source made the active and inactive calls. Rule as the data show it: active = growth inhibition above about 70%; inactive = the rest.

Key:
[1] = NCI Yeast Anticancer Drug Screen. Data for the rad50 strain (AID 155);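 also: 0% = growth of vehicle-only cultures of the same strain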; settings: S. cerevisiae rad50 strain growth inhibition; at 50.0 µM; active compounds read high
Procedure, shortened: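 Vehicle-treated cultures provide the reference for the growth inhibition reported for compound-exposed, repair-deficient yeast.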

[2] = NCI Yeast Anticancer Drug Screen. Data for the mec2-1 strain (AID 157); settings: S. cerevisiae mec2-1 strain, at 50.0 µM, active compounds read high
Procedure, shortened: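 Using mec2-1 yeast: add compound, measure growth, express inhibition versus vehicle-treated cultures.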

[3] = NCI Yeast Anticancer Drug Screen. Data for the sgs1 mgt1 strain (AID 161);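 also: 0% = growth of cultures given vehicle only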; settings: S. cerevisiae sgs1 mgt1 strain, at 50.0 µM, active compounds read high
Procedure, shortened: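 This yeast growth screen uses a strain with defined DNA-repair lesions; compound-treated growth is compared with vehicle-treated growth.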

[4] = NCI Yeast Anticancer Drug Screen. Data for the cln2 rad14 strain (AID 165);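 also: 0% = growth equal to vehicle treated cultures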; settings: S. cerevisiae cln2 rad14 strain, at 50.0 µM, active compounds read high
Procedure, shortened: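 Yeast strain cln2 rad14, bearing defects in cell cycle control and DNA repair, serves as the test system; values reflect growth inhibition compared with vehicle.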

[5] = NCI Yeast Anticancer Drug Screen. Data for the bub3 strain (AID 167); settings: S. cerevisiae bub3 mutant strain, at 50.0 µM, active compounds read high
Procedure, shortened: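 Mutant yeast screening strain plus compound; vehicle-treated cultures serve as the 0% inhibition reference.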

[6] = NCI Yeast Anticancer Drug Screen. Data for the mlh1 rad18 strain (AID 175); settings: S. cerevisiae mlh1 rad18 strain growth inhibition; at 50.0 µM; active compounds read high
Procedure, shortened: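 Steps: expose repair-defective yeast to compound; measure growth; express inhibition against vehicle-treated controls.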

Measured: growth inhibition

CN(C)P1(N(C)C)=NP(c2ccccc2)(c2ccccc2)=NP(N(C)C)(N(C)C)=N1
inactive: [1] 13.3% | [2] 20.9% | [3] 47.5% | [4] 24.2% | [5] 1.9% | [6] 48.2%

C=CCn1nnc(N)n1
inactive: [1] -11.8% | [2] 7.15% | [3] -21.8% | [4] 19.5% | [5] 8.35% | [6] -2.25%

CN1CCC[N+](C)=C1c1ccc(N(C)C)cc1
inactive: [1] -22.7% | [2] -12.3% | [3] -4.5% | [4] -14.2% | [5] -10.1% | [6] -7.15%

O=P(Nc1ccccc1)(Oc1ccccc1)N(CCCl)CCCl (stereo not drawn)
inactive: [1] 29.4% | [2] -10% | [3] 1.2% | [4] 24.2% | [5] 7.7% | [6] 20.6%

CC(C)OP(=O)(OC(C)C)C(C)(C)O
inactive: [1] 2.8% | [2] 3.8% | [3] 12.9% | [4] 21.3% | [5] -1.35% | [6] -32.1%

Cc1ccc(-c2cc(C)n(C)[n+]2C)cc1
inactive: [1] 8.05% | [2] 7.05% | [3] 8.7% | [4] -20.9% | [5] 9.6% | [6] -3.05%

CCC[CH2][Sn]([CH2]CCC)([n]1cncn1)[n]1cncn1
active: [1] 92.2% | [2] 96.1% | [3] 93.7% | [4] 78.2% | [5] 88.5% | [6] 93.8%

CC(C)CC(C)OC(=O)Cc1ccccc1 (stereo not drawn)
inactive: [1] 39% | [2] 14.5% | [3] 31.1% | [4] -6.9% | [5] 7.8% | [6] 31.2%

COC[n+]1cccc(C2CCC[N+]2(C)C)c1 (stereo not drawn)
inactive: [1] 6.35% | [2] 1.25% | [3] 6.8% | [4] 9.9% | [5] 1.8% | [6] 15.5%

CCOP(=O)(CC(N)=O)OCC
inactive: [1] -4.9% | [2] 9.8% | [3] 3.5% | [4] 0.1% | [5] 13.8% | [6] -11.8%

CCOC(=O)/C(=C\c1ccc(N(C)C)cc1)[Se]c1ccccc1
inactive: [1] 12.7% | [2] -2.8% | [3] -0.3% | [4] 5% | [5] 18.6% | [6] 56.4%

CC(C(=O)c1ccccc1)N(C)C (stereo not drawn)
inactive: [1] 2.15% | [2] -6.85% | [3] -4.2% | [4] -50.4% | [5] -19.7% | [6] 5.5%

CC1CC(C)OP(Oc2ccccc2)O1 (stereo not drawn)
inactive: [1] -24.6% | [2] 4.05% | [3] -21.8% | [4] -15.7% | [5] -7.15% | [6] -10.5%

CN(C)[C@@H]1C(=O)C(C(N)=O)=C(O)[C@]2(O)C(=O)C3C(=O)c4c(O)ccc(Cl)c4[C@](C)(O)[C@H]3C[C@@H]12 (stereo partly drawn)
inactive: [1] -6.15% | [2] 7.5% | [3] 22.8% | [4] -2.35% | [5] 3.15% | [6] -2.9%

CC(=O)[O-].CC(=O)[O-].O=C(N/N=C/c1cc(Cl)cc(Cl)c1O)c1ccncc1.[Ni+2]
inactive: [1] -12.6% | [2] 18.4% | [3] 19.1% | [4] -22.2% | [5] -0.05% | [6] 16.9%

CCC[CH2][Sn]([CH2]CCC)([O]C(=O)CN)[O]C(=O)CN
inactive: [1] 29.9% | [2] 17.9% | [3] 35.4% | [4] 22% | [5] 19.1% | [6] 44.1%

O=S(OO)c1cc(Cl)c(O)c(Cl)c1 (stereo not drawn)
inactive: [1] 3.5% | [2] -24.1% | [3] -1.55% | [4] 7.55% | [5] -10.7% | [6] 3.4%

CCC1(/C=C/C(C)C)C(=O)NC(=S)NC1=O
inactive: [1] -0.75% | [2] 4.55% | [3] -0.8% | [4] 0.85% | [5] 0.05% | [6] 2.8%

COc1cc([As](=O)(O)O)c(OC)cc1N
inactive: [1] -9.7% | [2] 6.6% | [3] -0.9% | [4] -55.7% | [5] 5.5% | [6] -17.1%

CC12CC/C(=C3/C=CC(=O)S3)C=C1CCC1C2CCC2(C)C(O)CCC12 (stereo not drawn)
inactive: [1] 23.9% | [2] -5.55% | [3] 4.95% | [4] 10.3% | [5] -19.6% | [6] 15.8%

[CH3][Sn]([CH3])([n]1cnc(N)nc1=O)[n]1cnc(N)nc1=O
inactive: [1] 4.75% | [2] 0% | [3] -10.3% | [4] -1.45% | [5] -2.55% | [6] -60.4%

O=C(NC1CCCCC1)C(Cl)(Cl)Cl
inactive: [1] -3.1% | [2] -18.3% | [3] -1.85% | [4] -52% | [5] -4.75% | [6] -5.2%

COC(=O)COC1CC[CH-]CC1.[Cl-].[Cl-].[Cl-].[Cl-].[Cl-].[Sb+5].c1ccncc1
inactive: [1] 20.8% | [2] 7.8% | [3] 18.7% | [4] 17.6% | [5] 4.75% | [6] 12.8%
